# An excerpt weighted towards active compounds, which were near 3% of everything screened.
# NALP3 yeast inh = NALP3 inhibition in yeast | Yeast reconstituted NLRP3/ASC/caspase-1, beta-gal luminescence, 24 h | inhibition, % at 10 µM | actives 0.39% (n = 330,000);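 active means inhibition of 50% or more; inactive means inhibition below 50%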;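 further: plate controls were induced DMSO wells for no effect and uninduced yeast grown without galactose for full effect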
# CHT block = human CHT choline transport inhibition | CHT-expressing cells, membrane potential dye, choline response; stronger effect = lower value | B-score at 10 µM | actives 0.86% (n = 310,000) | AID 488975;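 active means B-score over 3 SD under the library average, and starting fluorescence ratio not unusually high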;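 further: choline stimulus applied at its EC90 after an EC20 pre-addition; B-score computed on integrated fluorescence ratio after choline addition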
# Target sequence (Q9GZV3 whole entry, looked up): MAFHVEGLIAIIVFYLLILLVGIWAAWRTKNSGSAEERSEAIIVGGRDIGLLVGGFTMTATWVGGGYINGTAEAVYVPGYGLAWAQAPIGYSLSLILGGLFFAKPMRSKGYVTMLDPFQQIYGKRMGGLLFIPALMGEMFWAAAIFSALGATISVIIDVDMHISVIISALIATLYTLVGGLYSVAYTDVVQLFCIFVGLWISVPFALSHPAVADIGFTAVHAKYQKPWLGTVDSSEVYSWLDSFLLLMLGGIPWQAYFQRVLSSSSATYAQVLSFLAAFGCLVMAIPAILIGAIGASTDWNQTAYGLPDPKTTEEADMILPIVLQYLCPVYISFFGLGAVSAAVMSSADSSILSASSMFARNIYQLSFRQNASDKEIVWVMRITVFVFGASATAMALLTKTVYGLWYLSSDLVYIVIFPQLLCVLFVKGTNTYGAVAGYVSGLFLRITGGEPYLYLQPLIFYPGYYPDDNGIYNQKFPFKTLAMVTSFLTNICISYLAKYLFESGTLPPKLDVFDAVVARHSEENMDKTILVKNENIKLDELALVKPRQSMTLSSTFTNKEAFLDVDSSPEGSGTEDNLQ
# CHT allo act = allosterically activates the human high affinity choline transporter; actives 0.49% (n = 310,000); B-score at 10 µM; Q9GZV3; AID 488977; CHT-expressing cells, membrane potential dye, choline EC20; stronger effect = higher value; LV-AA mutant CHT in HEK293 cells;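 active means initial fluorescence not abnormally high and integrated response B-score, plate-corrected, over 3 SD above library mean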
# Mot1-301 SUMO = blocks SUMOylation pathway, rescuing yeast Mot1-301 growth | S. cerevisiae Mot1-301 growth rescue, ATP luminescence, 38.5C; percent above DMSO median, 100 means doubled | actives 1% (n = 320,000) | growth rescue, % at 18.8 µM;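 active means every valid replicate shows activation above 250% relative to neutral control wells; inactive means the rest, any valid replicate at or below 250%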;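 further: OY570 slx delta 5 strain wells were the positive control but not used for scaling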
# Bfl-1 A1 inh = inhibitors of the anti-apoptotic protein A1, read as caspase activation; actives 0.066% (n = 330,000); caspase activation, % (no concentration beside the values); MEF A1-2A-BIM cells, Caspase-Glo 3/7 luminescence, 3 h; percent of clofoctol response, vehicle zero;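 active means over half of replicate activation scores above 10%, or exactly half above 10 with the replicate mean above 10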
# NALP1 yeast inh = inhibitors of NALP1 inflammasome in yeast. S. cerevisiae NALP1/ASC/caspase-1 growth, X-gal OD620, 72 h. inhibition, % at 10 µM. actives 0.61% (n = 280,000). AID 2071; in the data active means inhibition mostly above about 24%, no sharp cut-off; inactive means mostly below about 32%
# CHT act confirm = human CHT activation, confirmatory screen; shares compounds with CHT allo act; CHT-expressing cells, membrane potential dye fluorescence (FDSS); % of choline EC20–EC90 response window; HEK293 expressing CHT LV-AA mutant; choline added at its EC20; activation, % at 10 µM; actives 91% (n = 2,500); AID 504833;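 active means primary screen active, with duplicate mean activation above negative control mean plus 3 SD, cut at about 11% in these data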
# HEK293 MP dye = CHT activator counter-screen hit in parental HEK293 cells. ratio readout change at 10 µM, hits read low. membrane potential dye fluorescence (FDSS); measured after EC20 choline addition. shares compounds with CHT allo act. actives 62% (n = 2,500);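 active means duplicate-averaged ratio beyond 3 SD from buffer wells, up or down, though filed actives are nearly all decreases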
# The depositor's hits bear a star; i = inactive; · = no result shown.
SMILES,NALP3 yeast inh,CHT block,CHT allo act,Mot1-301 SUMO,Bfl-1 A1 inh,NALP1 yeast inh,CHT act confirm,HEK293 MP dye
Oc1ccc(-c2nc3cnccn3c2Nc2ccc3c(c2)OCCO3)cc1,21,i,8.3*,2,·,-18,6,i
Cn1c(=O)c2c(-c3ccccc3)n(CCCN3CCOCC3)cc2n(C)c1=O,-3,i,i,·,0,9,79*,-52*
CCOC(=O)c1cnc2ccc(OCC)cc2c1N(C)Cc1ccccc1,19,i,9.6*,20,1,7,41*,i
Cc1cccn2c(=O)c(C=O)c(Cl)nc12,-6,i,6.6*,1,0,8,42*,-31*
Cc1ccc2cc(C)c(NCCO)nc2c1,12,i,8.1*,1,1,12,31*,-52*
CCCCN(C)CCNC(=O)c1nn(-c2ccc(OC)cc2)c(=O)c2c1c1ccccc1n2C,7,i,i,18,0,7,29*,-31*
CN(Cc1ccccc1)c1nc2c(c(=O)n(C)c(=O)n2C)n1CCCc1ccccc1,4,i,8.7*,160,0,40,25*,i
Cc1ccc2ccc3ccc(C)nc3c2n1,40,i,11*,14,-1,19,67*,-75*
COc1ccc(OC)c(NC(=O)CC2C(=O)NCCN2C(=O)c2ccccc2)c1 (configuration not stated),8,i,i,16,-1,12,·,·
CC(=O)Oc1ccccc1/C=C/c1ccc2ccccc2[n+]1C,18,i,6.9*,12,-1,18,48*,-42*
COc1ccc(/C=N/N(C)C2=NCCN2)c(OC)c1OC,1,i,7*,2,0,-22,48*,-30*
O=C(Nc1nc2ccccc2n1CCOc1ccccc1)c1ccco1,29,i,i,18,-1,26,·,·
Cc1cccc(NC(=O)COc2cccc3c2CCN(C)C3=O)c1C,-1,i,i,12,0,21,·,·
Cc1[nH]ccc2c1[nH]c1cc(=O)ccc12,24,i,i,165,0,9,50*,-49*
COC(=O)c1cc(C(=O)N2CCN(c3cccc(Cl)c3)CC2)cc([N+](=O)[O-])c1,2,i,7.6*,20,1,-1,33*,i
O=C(NC(C(=O)N/N=C/c1cc([N+](=O)[O-])ccc1O)c1n[nH]c(=O)c2ccccc12)c1ccccc1 (configuration not stated),15,i,i,-10,0,3,·,·
COC(=O)Cc1ccc(OC(=O)c2cccc(S(=O)(=O)N3CCN(C)CC3)c2)cc1,8,i,i,18,0,·,·,·
Cc1ccn2c(c1)nc(=O)c1cc(S(=O)(=O)N3CCCCC3)ccc12,18,i,i,-13,0,10,32*,-27*
CCOC(=O)C[C@H]1c2cc(C(F)(F)F)ccc2S(=O)(=O)N1Cc1ccccc1,6,i,i,4,-1,·,7,i
O=C(Nc1ccccc1N1CCCC1)c1cc(=O)[nH]c2ccccc12,1,·,·,·,·,·,·,·
Cc1onc(-c2ccccc2)c1C(=O)N(CC(C)C)c1c(N)n(CC(C)C)c(=O)[nH]c1=O,9,·,·,-14,1,·,·,·
CCn1c(=O)n(CC)c2cc(N3CCCC3)c(NC(=O)c3cc(Cl)ccc3OC)cc21,12,i,i,-18,0,14,·,·
CCCCC[n+]1cccc2c3ccccc3ccc21,2,i,7.5*,-8,0,21,47*,-74*
COc1ccc(N2CCc3c(C)nc4c(OC)cccc4c32)cc1,9,i,i,-17,0,-5,33*,-56*
COC(=O)[C@H](Cc1c[nH]c2ccccc12)NC(=O)NCc1ccc(OC)cc1,14,i,i,-2,1,9,·,·
SMILES,NALP3 yeast inh,CHT block,CHT allo act,Mot1-301 SUMO,Bfl-1 A1 inh,NALP1 yeast inh,CHT act confirm,HEK293 MP dye
CC(C)N1CCN(C(=O)c2ccc(OC3CCN(CCc4ccccc4)CC3)cc2)CC1,5,i,i,-17,0,8,·,·
COC(=O)c1nnn(-c2nc(N3CCOCC3)nc(N3CCOCC3)n2)c1C,3,i,7.8*,-1,0,10,33*,-40*
CCC[C@H]1COCCS(=O)(=O)N1Cc1ccccc1F,14,i,i,-4,0,11,3,i
CC[N+](CC)(CC#Cc1ccccc1)CC#Cc1ccccc1,17,i,7.7*,-16,-1,10,49*,i
O=C(CCCN1C(=O)c2cccc3cccc(c23)C1=O)N1CCN(c2ccccn2)CC1,8,i,i,-15,0,13,·,·
COc1cccc(NC(=O)CN(C)C(=O)CSc2nc(C)cc(C)n2)c1,9,·,·,4,1,·,·,·
Cc1cccc(C(=O)OCN2C(=O)c3ccccc3C2=O)c1[N+](=O)[O-],13,i,i,-6,1,5,·,·
Cc1nn(C)cc1S(=O)(=O)Nc1ccc(C(F)(F)F)cc1,12,i,i,-15,0,10,·,·
CCCn1c2c(c(=N)c3c1CCC3)CCCC2,-4,i,7.9*,14,0,27,50*,-72*
Cc1[nH]c(=O)[nH]c(=O)c1S(=O)(=O)Nc1cccc([N+](=O)[O-])c1C,10,i,i,13,0,26,·,·
Cc1nc(-c2ccc(NC(=O)c3ccco3)cc2)cs1,44,i,i,-37,-7,5,·,·
Cc1cccc(C)c1NC(=O)CN(C)C(=O)CN1C(=O)NC(C)(C)C1=O,3,·,·,34,0,·,·,·
O=C(Nc1nc2nccc(-c3ccccc3)n2n1)c1ccccc1,3,i,i,-5,0,28,·,·
COc1ccc(NC(=O)CSc2ccc3nnc(CCNC(=O)c4ccccc4)n3n2)cc1OC,-1,i,i,-3,0,14,·,·
